What is called inhibition is the relative decrease from the control value, in per cent.

This is an account of results in PubChem BioAssay.

A short description of test [1]: inhibitors of TNFa-induced NFkB p65 translocation, primary screen, imaging, HUVEC, MLSMR starter and 10KST1 sets (AID 438;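 active = inhibition above 20% together with a positive visual image hit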;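 note: compound added about 3h40 before a 20 min TNFalpha stimulation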;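 for inhibition: signal is the nuclear over cytoplasmic p65 intensity ratio per well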). Particulars: HUVEC TNFa-induced p65 nuclear translocation; cell count: measured here: nuclei count (cytotoxicity indicator), at 2.08 µM; inhibition: at 2 µM, stronger effect = higher value, 0% TNFa-plus-vehicle, 100% no-TNFa wells.
A short description of test [2]: reduction of polyQ htt aggregates in cells – imaging, exon1htt(103Q)mCFP cells, high-content imaging, primary screen (AID 483;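 active = visual image review flags a hit and inhibition of aggregation exceeds 20%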;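 note: compound exposure lasted 3 days before fixation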;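 for nuclei count: percent of the per-plate median nuclei count of sample wells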). Particulars: exon1htt(103Q)mCFP cell line, aggregate imaging, at 2 µM; inhibition of aggregation: stronger effect = higher value; nuclei count: measured here: cell count, toxicity.
The nature of test [3]: endothelial E-selectin expression blockers – imaging, HUVEC, immunofluorescence, MLSMR starter and 10KST1 sets, primary screen (AID 487;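 active = visually confirmed hit in the image check and inhibition above 20%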;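 for inhibition: signal is fraction of cell area covered by stained E-selectin grains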;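 for nuclei count: 100% = median nuclei count of all wells on the same plate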). The note with it: HUVEC TNFalpha-induced E-selectin immunofluorescence imaging, at 2 µM; inhibition: stronger effect = higher value; nuclei count: measured here: cell number, toxicity.
Test [4] in a line: Primary imaging screen for DUSP6 inhibitors that restore phospho-Erk in transfected HeLa cells, chemical complementation (AID 609;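 active = compounds giving at least 50% inhibition in the cell-based MKP-3 phosphatase rescue imaging test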;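 for inhibition: phospho-Erk level distribution per well compared with pooled transfected vehicle control wells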). Particulars: HeLa MKP-3 transfected, phospho-Erk imaging KS statistic, at 10 µM, cells stimulated with TPA for 15 min.
In test [5] the target is Dual specificity protein phosphatase 6 (Homo sapiens) (UniProt Q16828). Described as above. Particulars: HeLa MKP-3 transfected, phospho-Erk imaging KS statistic; at 10 µM; stronger effect = higher value; cells stimulated with TPA for 15 min.
The target in test [6] is Voltage-gated potassium channel subunit beta-2 (Rattus norvegicus) (UniProt P62483). Put plainly: inhibitors of rat Kvbeta2 reductase activity – biochemical, NADPH fluorescence, primary screen (AID 622).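 Note: slope of raw intensity against log time taken from 70 to 1610 s.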 The note with it: recombinant KvBeta, 4-cyanobenzaldehyde reduction, at 10 µM, stronger effect = higher value.
Test [7] has the same target. As to the kind of experiment: enhancers of rat Kvbeta2 NADPH turnover – biochemical, NADPH fluorescence, primary screen (AID 623;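 active = NADPH fluorescence slope more negative than the mean of all samples by about 3 SD, 99.7% confidence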;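 note: fluorescence intensity change per second fitted from 20 to 320 s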). The note with it: Recombinant KvBeta, NADPH fluorescence decrease slope, 10 min; at 10 µM; stronger effect = lower value.
Test [8] deals with Alpha-2C adrenergic receptor (Homo sapiens) (UniProt P18825). Put plainly: compounds altering alpha2C-coupled GIRK flux – cell-based, HEK293 alpha2C/GIRK1/2, thallium flux, primary screen (AID 624;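 active = fluorescence slope after compound addition differing from the mean of all screened samples at 99.7% confidence, in either direction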;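 note: slope of fluorescence ratio to pre-addition baseline per second over 15 to 24 s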). Particulars: thallium flux BTC fluorescence, at 10 µM, actives lie on both sides.
Test [9] has as its target Muscarinic acetylcholine receptor M4 (Homo sapiens) (UniProt P08173). As to the kind of experiment: M4-linked GIRK flux change, two-sided – cell-based, HEK293 M4/GIRK, thallium flux, BTC-AM, M4 allosteric agonist project, primary screen (AID 625;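 active = fluorescence slope after compound addition differing from the mean of all tested samples at 99.7% confidence, mostly higher but some lower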;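 note: thallium influx through GIRK channels coupled to M4 in HEK293 cells with BTC-AM dye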). The note with it: at 10 µM, actives lie on both sides.
Test [10] is described as follows: inhibitors of larval lipid processing in zebrafish, primary screen, whole organism, PED6 fluorescence, gall bladder and intestine (AID 686;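 active = a full or partial loss of lipid-probe fluorescence in the fish gall bladder, intestine or both, judged by eye; inactive = no fluorescence loss, or compound toxic to the fish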;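 note: larvae 5 to 7 days old with five fish per well; signal comes from phospholipase A2 cleavage of quenched PED6 carried via bile; overnight exposure to compound and PED6 before scoring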). The note with it: Zebrafish larvae PED6 lipid processing, fluorescence scoring; screened at 20 µM (by protocol).
A short description of test [11]: loss of swimming-algae plug formation – whole organism, Chlamydomonas reinhardtii, WT vs cilia-less mutant, absorbance, 96-well, primary screen (AID 463189;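 active = inhibition at or above 50% relative to wild type and mutant plate controls; inactive = inhibition below 50%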;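 note: 0% = wild type cc124 cells in DMSO and 100% = ciliumless bld1 mutant cells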). The note with it: Chlamydomonas reinhardtii gravitaxis, OD600 absorbance, 2 days; at 10 µM; stronger effect = higher value.
Test [12] is described as follows: blockers of RIG-like receptor reporter activation – cell-based, Sendai virus stimulus, luciferase, 10K MLSCN set, TLR/RLR signaling modifier project, primary screen (AID 602276;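 active = inhibition at or above 50% at 10 µM; inactive = inhibition below 50%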;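 note: firefly luciferase from ISG56 promoter only with Renilla not read in this screen; 0% = Sendai virus plus DMSO and 100% = medium plus DMSO without virus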). The note with it: HEK293 RL24 IRF3 luciferase reporter, at 10 µM, stronger effect = higher value.
A short description of test [13]: TLR3 IRF3 reporter activation blockers – cell-based, poly I:C stimulus, luciferase, 10K MLSCN set, primary screen (AID 602277;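 active = inhibition of the reporter signal at or above 50%; inactive = inhibition below 50%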). Particulars: HEK293-TLR3 RL24 IRF3 luciferase reporter, at 10 µM, stronger effect = higher value.
[14] abbreviates: measured here: cell density z-score.
[15] abbreviates: measured here: nuclear c-Myc green intensity z-score.
Where [16] appears, read: measured here: nuclear pErk red intensity z-score, stronger effect = higher value.

Each structure is given as a SMILES string. Activity calls are given as the source filed them.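 Rule for the calls, unless noted: active = fluorescence slope higher than the sample average by over 3 SD (cut at about -0.22 in these data, passing the limit was not always enough); inactive = the rest.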

Sequence of Muscarinic acetylcholine receptor M4 (Homo sapiens) (P08173 whole entry, looked up): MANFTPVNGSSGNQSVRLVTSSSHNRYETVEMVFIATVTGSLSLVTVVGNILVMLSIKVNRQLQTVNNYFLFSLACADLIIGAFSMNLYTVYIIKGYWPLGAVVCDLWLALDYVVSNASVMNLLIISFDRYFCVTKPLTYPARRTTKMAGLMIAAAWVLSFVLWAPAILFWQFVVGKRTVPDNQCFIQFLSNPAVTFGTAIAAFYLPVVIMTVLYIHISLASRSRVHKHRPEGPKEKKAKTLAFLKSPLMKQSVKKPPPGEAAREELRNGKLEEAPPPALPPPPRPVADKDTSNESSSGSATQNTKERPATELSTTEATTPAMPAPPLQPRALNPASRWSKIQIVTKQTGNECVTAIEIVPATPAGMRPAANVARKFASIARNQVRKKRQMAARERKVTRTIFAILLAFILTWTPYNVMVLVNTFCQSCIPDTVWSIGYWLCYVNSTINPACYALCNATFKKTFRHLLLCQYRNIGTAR
Sequence of Alpha-2C adrenergic receptor (Homo sapiens) (P18825 whole entry, looked up): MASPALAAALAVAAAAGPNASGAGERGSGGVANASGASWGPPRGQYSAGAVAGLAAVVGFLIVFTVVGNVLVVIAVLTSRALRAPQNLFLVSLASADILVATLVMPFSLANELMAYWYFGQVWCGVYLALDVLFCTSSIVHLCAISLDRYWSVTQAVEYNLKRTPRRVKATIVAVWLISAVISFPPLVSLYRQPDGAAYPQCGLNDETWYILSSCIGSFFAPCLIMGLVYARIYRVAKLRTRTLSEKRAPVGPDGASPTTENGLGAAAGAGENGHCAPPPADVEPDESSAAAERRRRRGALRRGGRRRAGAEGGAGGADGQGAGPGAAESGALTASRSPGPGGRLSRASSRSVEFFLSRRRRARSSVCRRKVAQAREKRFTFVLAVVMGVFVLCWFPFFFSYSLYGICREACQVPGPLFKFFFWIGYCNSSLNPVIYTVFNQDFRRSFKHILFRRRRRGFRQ
Sequence of Dual specificity protein phosphatase 6 (Homo sapiens) (Q16828 whole entry, looked up): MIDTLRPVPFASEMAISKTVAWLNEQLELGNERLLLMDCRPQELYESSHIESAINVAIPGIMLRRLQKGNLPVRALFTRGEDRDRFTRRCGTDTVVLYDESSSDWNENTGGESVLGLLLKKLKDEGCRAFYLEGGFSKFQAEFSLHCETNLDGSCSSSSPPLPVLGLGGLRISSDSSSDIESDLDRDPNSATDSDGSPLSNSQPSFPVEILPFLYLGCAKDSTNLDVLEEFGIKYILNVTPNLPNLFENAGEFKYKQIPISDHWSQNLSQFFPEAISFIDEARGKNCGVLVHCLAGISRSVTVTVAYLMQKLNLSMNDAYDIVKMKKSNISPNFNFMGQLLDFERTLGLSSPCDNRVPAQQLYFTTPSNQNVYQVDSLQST
Sequence of Voltage-gated potassium channel subunit beta-2 (Rattus norvegicus) (P62483 whole entry, looked up): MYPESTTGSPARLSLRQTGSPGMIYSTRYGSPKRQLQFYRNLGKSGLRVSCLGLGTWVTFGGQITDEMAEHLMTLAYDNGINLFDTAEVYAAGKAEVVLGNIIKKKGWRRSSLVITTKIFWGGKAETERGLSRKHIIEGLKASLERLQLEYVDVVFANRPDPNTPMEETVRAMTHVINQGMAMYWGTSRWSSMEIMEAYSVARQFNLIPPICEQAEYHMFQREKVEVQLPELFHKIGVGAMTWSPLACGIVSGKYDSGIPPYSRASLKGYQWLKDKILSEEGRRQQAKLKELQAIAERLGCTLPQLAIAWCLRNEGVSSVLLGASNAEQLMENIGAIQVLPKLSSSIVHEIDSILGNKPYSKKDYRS

For the compound `Cc1cc(C)c2c(N)c(C(=O)c3ccccc3)oc2n1`, the cell count in test [1] is 544. Moreover, the inhibition in test [1] is -4.5% (inactive); in [3], -33.5% (inactive); in test [5] it was -3.95% (inactive); in test [11], 14.6% (inactive); in [12], -2.38% (inactive); in test [13], -28.6% (inactive). The inhibition of aggregation in test [2] was 6.6% (inactive). In addition, the nuclei count in test [2] stood at 96.6%; in test [3], 134%. The z-score in test [4] (setting [14]) was -0.541; in test [4] (setting [15]), 1.87; in test [4] (setting [16]) it was 0.479. For the same compound, the fluorescence slope in test [6] is -0.437 (inactive); in [9], 0.00618 (inactive). In [7], the NADPH fluorescence slope was -2.9e-05 (inactive). The slope in test [8] is 0.00545 (inactive). For the same compound, the compound was classed as inactive in test [10].
As for `COC(=O)c1cc(Br)c(=O)n(-c2nccs2)c1`, in test [1], the cell count worked out at 750. For the same compound, the inhibition in test [1] is -4.2% (inactive); in test [3], -134% (inactive); in test [5], 38.2% (inactive); in [11] it was 6.75% (inactive); in test [12] it was -0.165% (inactive); in [13], 1.38% (inactive). In addition, the inhibition of aggregation in test [2] is -14.3% (inactive). For the same compound, the figures for the nuclei count in test [2] and in [3] were 102% and 142%, respectively. The figures for the z-score in [4] (setting [14]), in test [4] (setting [15]) and in test [4] (setting [16]) were -1.41, 0.813 and -2.4, respectively. The fluorescence slope was -0.421 (inactive) in [6] and 0.00469 (inactive) in test [9]. Moreover, the NADPH fluorescence slope in test [7] was -5.6e-05 (inactive). Further, the slope in test [8] was 0.00443 (inactive). In test [10], the compound was classed as inactive.
For the compound `COCCNC(=O)c1c(N)n(CCC2=CCCCC2)c2nc3ccccc3nc12`, in test [1], the cell count turned out to be 661. Moreover, the inhibition was -11.4% (inactive) in [1]; -22.2% (inactive) in test [3]; 20.2% (inactive) in test [5]; 25.3% (inactive) in test [11]; 6.4% (inactive) in test [12]; 8.21% (inactive) in test [13]. For the same compound, in test [2], the inhibition of aggregation is -0.5% (inactive). The results for the nuclei count in [2] and in test [3] were 101% and 149%, respectively. The results for the z-score in test [4] (setting [14]), in test [4] (setting [15]) and in test [4] (setting [16]) were 1.39, -1.83 and -0.195, respectively. For the same compound, the values for the fluorescence slope in test [6] and in [9] were -0.0792 (inactive) and 0.00724 (inactive), respectively. Further, in [7], the NADPH fluorescence slope was -5.5e-06 (inactive). Moreover, the slope in test [8] is 0.00496 (inactive). In test [10], the outcome was inactive.
Consider `CCSc1nnc(NC(=O)C(CC)(C(F)(F)F)C(F)(F)F)s1`, for which the cell count in [1] is 702. The inhibition in [1] was 0.2% (inactive); in test [3], -53.9% (inactive); in test [5], -9.53% (inactive); in test [11] it was 21.1% (inactive); in test [12], -0.9% (inactive); in test [13] it was -31.4% (inactive). In [2], the inhibition of aggregation is -6.4% (inactive). Besides, the figures for the nuclei count in test [2] and in test [3] were 106% and 124%, respectively. Further, the results for the z-score in test [4] (setting [14]), in [4] (setting [15]) and in test [4] (setting [16]) were 0.12, -0.276 and 0.239, respectively. Further, the fluorescence slope in [6] was -0.447 (inactive); in [9], 0.00559 (inactive). Besides, the NADPH fluorescence slope in [7] was -4.4e-05 (inactive). Further, in [8], the slope is 0.00447 (inactive). In addition, the compound was called inactive in [10].
Take `CC1(C2(O)CC(c3ccccc3)ON2)CCCCC1` (stereo not given): the cell count in test [1] was 623. The inhibition in test [1] was 1.7% (inactive); in test [3] it was -10.4% (inactive); in test [5], -6.06% (inactive); in test [11], 9.38% (inactive); in test [12], 2.61% (inactive); in test [13] it was 4.59% (inactive). In addition, the inhibition of aggregation in [2] was 41.9% (inactive). Also, the nuclei count was found to be 65.3% in [2] and 105% in test [3]. The z-score in test [4] (setting [14]) is -1.89; in test [4] (setting [15]) it was -1.27; in test [4] (setting [16]), 0.343. Besides, the figures for the fluorescence slope in test [6] and in [9] were -0.516 (inactive) and 0.00556 (inactive), respectively. Also, the NADPH fluorescence slope in test [7] is -7.6e-05 (inactive). Also, the slope in test [8] is 0.0054 (inactive). In [10], the compound was called inactive.
